In ChEMBL document CHEMBL3988442, “University of Dundee, Small-Polar-MMV Screening Library” (2021):
For part of these data: Results with a measured potency or affinity are listed apart.

What was measured:
Parameters in all cases: scale not given: direction of the effect not stated beside the values
[1] = target: Protein translocase subunit SecA (Escherichia coli (strain K12)) (UniProt P10408); test: Assay to Identify E. coli SecA ATPase Inhibitors; format: functional; conditions: 30 µM
[2] = target: T1, Ubiquitin-activating enzyme e1, putative (Leishmania donovani (strain BPK282A1)) (UniProt E9BSI1); test: Leishmania donovani Ubiquitin Activating Enzyme (LdE1); format: functional; conditions: 30 µM
T1 sequence (whole entry): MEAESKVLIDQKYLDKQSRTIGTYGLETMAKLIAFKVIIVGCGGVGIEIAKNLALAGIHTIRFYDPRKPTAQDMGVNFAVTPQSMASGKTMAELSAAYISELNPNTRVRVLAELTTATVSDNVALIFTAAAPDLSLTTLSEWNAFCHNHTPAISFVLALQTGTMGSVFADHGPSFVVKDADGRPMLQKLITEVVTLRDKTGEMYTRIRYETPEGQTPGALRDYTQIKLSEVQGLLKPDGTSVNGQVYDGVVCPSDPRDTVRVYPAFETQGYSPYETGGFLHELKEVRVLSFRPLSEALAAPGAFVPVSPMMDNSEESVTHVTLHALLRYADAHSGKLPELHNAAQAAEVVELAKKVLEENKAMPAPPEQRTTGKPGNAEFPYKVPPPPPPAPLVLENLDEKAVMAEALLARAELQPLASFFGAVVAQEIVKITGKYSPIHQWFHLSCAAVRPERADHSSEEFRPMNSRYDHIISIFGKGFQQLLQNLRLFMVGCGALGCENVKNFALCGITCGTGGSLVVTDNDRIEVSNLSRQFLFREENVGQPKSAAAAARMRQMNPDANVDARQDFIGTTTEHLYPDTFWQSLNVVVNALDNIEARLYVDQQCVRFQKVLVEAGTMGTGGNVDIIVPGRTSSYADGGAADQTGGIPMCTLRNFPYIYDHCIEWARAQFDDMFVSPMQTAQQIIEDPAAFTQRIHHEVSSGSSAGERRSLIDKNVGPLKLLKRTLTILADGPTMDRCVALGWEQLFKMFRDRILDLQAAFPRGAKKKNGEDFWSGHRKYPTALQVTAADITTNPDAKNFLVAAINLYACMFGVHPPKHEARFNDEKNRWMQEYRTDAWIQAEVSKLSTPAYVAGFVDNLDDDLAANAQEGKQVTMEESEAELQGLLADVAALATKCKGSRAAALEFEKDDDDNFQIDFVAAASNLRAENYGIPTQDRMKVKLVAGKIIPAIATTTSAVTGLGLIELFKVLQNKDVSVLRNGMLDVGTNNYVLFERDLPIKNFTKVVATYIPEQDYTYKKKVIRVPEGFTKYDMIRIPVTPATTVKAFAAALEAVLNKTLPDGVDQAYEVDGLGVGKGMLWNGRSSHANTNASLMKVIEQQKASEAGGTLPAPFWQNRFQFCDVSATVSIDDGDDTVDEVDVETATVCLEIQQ

[3] = target: T2, Aspartate--tRNA(Asp/Asn) ligase (Mycobacterium tuberculosis (strain ATCC 25618 / H37Rv)) (UniProt P9WFW3); test: Assay for Asp RNA synthetase-1 from Mycobacterium tuberculosis; format: functional; conditions: 30 µM; further: in the data most compounds retested in dose-response had high values
T2 sequence (whole entry): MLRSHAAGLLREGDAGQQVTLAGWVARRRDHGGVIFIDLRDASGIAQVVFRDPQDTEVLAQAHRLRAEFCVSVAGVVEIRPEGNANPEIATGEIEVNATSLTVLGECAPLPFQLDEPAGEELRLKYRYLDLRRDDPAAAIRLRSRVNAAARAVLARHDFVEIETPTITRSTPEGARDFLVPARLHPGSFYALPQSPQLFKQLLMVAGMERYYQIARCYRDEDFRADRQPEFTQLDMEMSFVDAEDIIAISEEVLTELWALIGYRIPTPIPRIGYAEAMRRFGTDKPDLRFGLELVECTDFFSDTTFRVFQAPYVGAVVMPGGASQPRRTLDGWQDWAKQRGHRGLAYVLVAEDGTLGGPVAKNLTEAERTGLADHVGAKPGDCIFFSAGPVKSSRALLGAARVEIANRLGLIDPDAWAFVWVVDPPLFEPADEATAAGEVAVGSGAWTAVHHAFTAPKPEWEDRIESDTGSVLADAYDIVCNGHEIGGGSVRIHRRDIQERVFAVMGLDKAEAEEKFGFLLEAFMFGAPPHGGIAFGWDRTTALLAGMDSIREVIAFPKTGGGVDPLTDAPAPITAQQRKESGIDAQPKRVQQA

[4] = target: AMP-activated protein kinase, AMPK (Homo sapiens) (UniProt P54646+O43741+P54619+Q9UGJ0+Q9Y478+Q13131+Q9UGI9); test: AMP-dependent Kinase enzyme assay. An in vitro enzyme assay that detects ADP turnover that is directly proportional to AMPK activity. This uses naive AMPK that is activated during the assay with MK-8722; format: functional; conditions: 30 µM
[5] = target: Sialic acid-binding Ig-like lectin 9 (Homo sapiens) (UniProt Q9Y336); test: Hs-Siglec9 ALPHAscreen SOP 20170721; conditions: 10 µM
[6] = test system: Trypanosoma cruzi; test: Trypanosoma cruzi phosphomannomutase and mannose-1-phosphate guanylyltransferase assay; format: functional; conditions: 10 µM
[7] = target: T3, Arginase-2, mitochondrial (Homo sapiens) (UniProt P78540); test: in vitro enzyme assay to detect the production of urea directly proportional to the activity of Arginase II; format: functional; conditions: 33.3 µM; further: in the data most compounds retested in dose-response had high values
T3 sequence (whole entry): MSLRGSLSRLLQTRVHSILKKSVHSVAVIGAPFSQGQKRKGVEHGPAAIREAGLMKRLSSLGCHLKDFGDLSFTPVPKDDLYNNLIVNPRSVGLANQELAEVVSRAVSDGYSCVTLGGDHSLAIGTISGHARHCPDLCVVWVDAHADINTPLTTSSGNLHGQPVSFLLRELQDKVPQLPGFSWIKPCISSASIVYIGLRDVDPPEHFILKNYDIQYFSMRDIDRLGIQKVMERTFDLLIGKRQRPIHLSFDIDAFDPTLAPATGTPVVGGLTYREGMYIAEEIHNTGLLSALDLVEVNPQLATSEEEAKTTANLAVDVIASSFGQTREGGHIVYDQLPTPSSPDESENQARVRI

[8] = target: T4, Proteasome subunit beta (Trypanosoma cruzi) (UniProt O96673); test: Trypanosoma cruzi proteasome chymotrypsin-like activity (TcProtChymo) assay.; further: in the data most compounds retested in dose-response had high values; format: functional; conditions: 9.37 µM
T4 sequence (whole entry): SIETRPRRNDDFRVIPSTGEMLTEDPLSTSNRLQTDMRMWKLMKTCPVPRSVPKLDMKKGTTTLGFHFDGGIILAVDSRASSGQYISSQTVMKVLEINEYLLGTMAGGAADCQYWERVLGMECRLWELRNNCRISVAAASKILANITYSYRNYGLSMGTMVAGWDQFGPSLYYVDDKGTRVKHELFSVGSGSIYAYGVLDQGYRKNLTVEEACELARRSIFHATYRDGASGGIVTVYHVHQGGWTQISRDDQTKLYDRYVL

[9] = organism: Homo sapiens; test: To identify inhibition of the IFN signalling (Jak-Stat) pathway via expression of an eGFP reporter gene under the control of an IFN-stimulated response element (ISRE) containing MxA promoter.; format: functional; conditions: 30 µM
[10] = target: Shiga toxin 2 (Escherichia coli O157:H7) (UniProt P09385+P09386); test: E. coli 0.157:H7 Shiga Toxin SOP - stx2 screening assay; format: functional; conditions: 30 µM
[11] = target: T5, Tyrosyl-tRNA synthetase, putative (Trypanosoma cruzi (strain CL Brener)) (UniProt Q4DSP6); test: Trypanosoma cruzi tyrosyl tRNA synthetase (TcYRS) _High Tyrosine SOP; format: functional; conditions: 30 µM; further: in the data most compounds retested in dose-response had high values
T5 sequence (whole entry): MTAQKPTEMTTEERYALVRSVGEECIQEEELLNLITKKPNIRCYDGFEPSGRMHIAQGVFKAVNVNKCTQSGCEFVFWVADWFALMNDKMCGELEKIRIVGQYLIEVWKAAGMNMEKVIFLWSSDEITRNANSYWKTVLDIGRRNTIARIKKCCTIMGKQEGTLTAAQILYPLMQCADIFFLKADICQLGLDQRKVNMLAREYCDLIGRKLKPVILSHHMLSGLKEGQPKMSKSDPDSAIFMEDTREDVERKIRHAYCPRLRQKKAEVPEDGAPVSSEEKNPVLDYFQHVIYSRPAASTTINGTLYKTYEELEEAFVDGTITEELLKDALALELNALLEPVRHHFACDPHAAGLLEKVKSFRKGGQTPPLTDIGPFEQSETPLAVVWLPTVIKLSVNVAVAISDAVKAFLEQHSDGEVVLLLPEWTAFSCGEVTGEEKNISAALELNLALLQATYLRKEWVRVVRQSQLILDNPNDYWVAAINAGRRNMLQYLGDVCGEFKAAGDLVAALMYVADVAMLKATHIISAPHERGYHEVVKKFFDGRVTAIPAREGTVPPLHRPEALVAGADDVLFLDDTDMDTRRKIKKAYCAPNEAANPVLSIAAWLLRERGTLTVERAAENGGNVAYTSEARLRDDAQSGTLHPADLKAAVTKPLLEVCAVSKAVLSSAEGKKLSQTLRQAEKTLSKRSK

[12] = target: T5, Tyrosyl-tRNA synthetase, putative (Trypanosoma cruzi (strain CL Brener)); test: Trypanosoma cruzi tyrosyl tRNA synthetase (TcYRS) SOP; format: functional; conditions: 30 µM
[13] = target: Chromo domain-containing protein 1 (Saccharomyces cerevisiae (strain ATCC 204508 / S288c) (Baker's yeast)) (UniProt P32657); test: ScCHD-1 Enzyme Inhibition Assay; format: functional; conditions: 30 µM; further: in the data most compounds retested in dose-response had high values
Chromo domain-containing protein 1 (Saccharomyces cerevisiae (strain ATCC 204508 / S288c) (Baker's yeast)), sequence (P32657 whole entry, the tested form may be a part): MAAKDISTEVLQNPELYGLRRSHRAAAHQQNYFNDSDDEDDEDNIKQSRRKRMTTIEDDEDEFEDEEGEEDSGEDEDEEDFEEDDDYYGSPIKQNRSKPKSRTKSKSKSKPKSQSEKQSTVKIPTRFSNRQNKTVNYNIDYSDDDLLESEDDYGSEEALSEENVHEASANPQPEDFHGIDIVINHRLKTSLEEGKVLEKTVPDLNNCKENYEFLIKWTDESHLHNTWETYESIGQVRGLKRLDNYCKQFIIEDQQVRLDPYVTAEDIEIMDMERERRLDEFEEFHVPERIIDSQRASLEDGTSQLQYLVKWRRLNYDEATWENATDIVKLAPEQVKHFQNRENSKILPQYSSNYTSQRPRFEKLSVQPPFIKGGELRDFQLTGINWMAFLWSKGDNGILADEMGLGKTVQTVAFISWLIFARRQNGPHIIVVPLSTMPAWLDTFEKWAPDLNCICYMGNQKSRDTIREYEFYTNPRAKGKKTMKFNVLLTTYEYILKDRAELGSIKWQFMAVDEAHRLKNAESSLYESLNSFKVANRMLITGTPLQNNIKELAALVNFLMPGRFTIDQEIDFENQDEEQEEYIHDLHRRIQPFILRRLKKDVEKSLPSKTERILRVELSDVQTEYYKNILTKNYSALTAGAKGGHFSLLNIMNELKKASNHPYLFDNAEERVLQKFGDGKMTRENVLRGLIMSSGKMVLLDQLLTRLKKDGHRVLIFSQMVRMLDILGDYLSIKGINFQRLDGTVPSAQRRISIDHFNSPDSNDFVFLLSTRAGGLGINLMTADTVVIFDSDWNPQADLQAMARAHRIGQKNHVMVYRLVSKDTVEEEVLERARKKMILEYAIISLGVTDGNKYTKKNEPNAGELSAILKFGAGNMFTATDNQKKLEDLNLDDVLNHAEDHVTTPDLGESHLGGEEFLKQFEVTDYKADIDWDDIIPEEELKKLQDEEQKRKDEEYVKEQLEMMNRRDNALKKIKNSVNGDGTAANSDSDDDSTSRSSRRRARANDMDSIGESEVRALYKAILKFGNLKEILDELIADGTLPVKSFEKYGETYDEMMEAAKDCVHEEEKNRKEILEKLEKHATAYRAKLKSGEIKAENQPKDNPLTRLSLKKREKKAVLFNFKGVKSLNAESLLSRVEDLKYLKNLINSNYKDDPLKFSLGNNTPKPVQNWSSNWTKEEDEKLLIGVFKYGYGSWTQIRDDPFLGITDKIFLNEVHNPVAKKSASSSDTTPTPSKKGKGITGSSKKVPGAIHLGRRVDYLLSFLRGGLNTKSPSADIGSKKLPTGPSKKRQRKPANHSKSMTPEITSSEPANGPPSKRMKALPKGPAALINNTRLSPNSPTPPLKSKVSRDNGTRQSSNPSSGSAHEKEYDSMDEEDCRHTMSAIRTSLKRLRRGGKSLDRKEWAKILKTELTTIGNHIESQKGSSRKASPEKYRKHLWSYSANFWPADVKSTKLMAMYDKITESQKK

Protein translocase subunit SecA (Escherichia coli (strain K12)), sequence (P10408 whole entry): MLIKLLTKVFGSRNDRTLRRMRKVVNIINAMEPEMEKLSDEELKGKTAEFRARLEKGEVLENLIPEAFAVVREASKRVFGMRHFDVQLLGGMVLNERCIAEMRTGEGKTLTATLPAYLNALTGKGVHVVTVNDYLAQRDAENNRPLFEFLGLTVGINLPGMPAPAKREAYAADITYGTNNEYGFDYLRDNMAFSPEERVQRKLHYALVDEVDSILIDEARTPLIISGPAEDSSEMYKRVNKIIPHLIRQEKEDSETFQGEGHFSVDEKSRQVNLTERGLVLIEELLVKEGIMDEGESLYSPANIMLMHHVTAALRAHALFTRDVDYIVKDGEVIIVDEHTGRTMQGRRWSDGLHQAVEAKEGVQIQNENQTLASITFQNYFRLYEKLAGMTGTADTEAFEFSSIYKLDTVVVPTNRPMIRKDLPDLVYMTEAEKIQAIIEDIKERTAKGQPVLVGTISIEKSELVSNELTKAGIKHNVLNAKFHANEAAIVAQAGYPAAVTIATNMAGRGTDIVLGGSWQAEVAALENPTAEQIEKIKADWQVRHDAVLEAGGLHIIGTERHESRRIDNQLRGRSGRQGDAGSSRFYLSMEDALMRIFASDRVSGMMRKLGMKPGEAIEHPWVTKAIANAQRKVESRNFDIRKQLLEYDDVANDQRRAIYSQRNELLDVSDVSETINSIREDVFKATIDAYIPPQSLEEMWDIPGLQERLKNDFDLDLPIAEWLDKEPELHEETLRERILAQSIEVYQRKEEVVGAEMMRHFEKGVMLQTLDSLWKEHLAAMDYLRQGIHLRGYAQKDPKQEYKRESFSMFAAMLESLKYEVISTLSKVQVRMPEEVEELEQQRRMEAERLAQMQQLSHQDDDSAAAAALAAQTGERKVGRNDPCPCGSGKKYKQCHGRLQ
Sialic acid-binding Ig-like lectin 9 (Homo sapiens), sequence (Q9Y336 whole entry): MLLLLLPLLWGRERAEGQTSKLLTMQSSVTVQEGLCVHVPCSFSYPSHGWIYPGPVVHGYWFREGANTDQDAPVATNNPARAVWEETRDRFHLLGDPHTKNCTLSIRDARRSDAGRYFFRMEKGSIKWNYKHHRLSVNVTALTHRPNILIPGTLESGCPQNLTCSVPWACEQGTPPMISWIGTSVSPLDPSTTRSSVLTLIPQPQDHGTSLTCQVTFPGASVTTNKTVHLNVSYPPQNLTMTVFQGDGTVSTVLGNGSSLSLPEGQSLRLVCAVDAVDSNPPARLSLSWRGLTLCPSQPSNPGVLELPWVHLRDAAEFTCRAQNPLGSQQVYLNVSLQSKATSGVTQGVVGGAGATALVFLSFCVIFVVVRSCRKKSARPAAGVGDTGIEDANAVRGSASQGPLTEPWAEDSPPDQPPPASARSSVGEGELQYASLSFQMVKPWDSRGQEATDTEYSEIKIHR

Row | SMILES | Percent Effect [1] | Percent Effect [2] | Percent Effect [3] | Percent Effect [4] | Percent Effect [5] | Percent Effect [6] | Percent Effect [7] | Percent Effect [8] | Percent Effect [9] | Percent Effect [10] | Percent Effect [11] | Percent Effect [12] | Percent Effect [13]
1 | Cc1cccc(CO[C@@H]2CC[C@H]3[C@H]2OCCN3Cc2ccsc2)n1 | -6.22% | 21.3% | 0.204% | -3.76% | 1.99% | 4.44% | -38.9% | 13.3% | 20.3% | -20.4% | 3.12% | 15% | -6.6%
2 | O=C(N[C@H]1CN[C@H]2CCCO[C@H]21)c1ccno1 | -2.91% | 2.74% | 0.661% | -1.51% | 4.01% | 4.76% | -2.4% | 6.76% | -9.47% | 2.67% | 4.17% | 6.17% | 2.08%
3 | Fc1cnc(N2CCO[C@H]3CN(CC4CCC4)C[C@H]32)nc1 | -5.78% | 16% | -2.5% | -5.38% | 0.543% | 1.93% | -59.3% | 14.5% | 5.62% | -17.2% | -4.17% | 17.5% | -17.8%
4 | O=C(COc1cccc(F)c1)N1C[C@@H](O)[C@H](N2CCCC2)C1 | 0.584% | 4.05% | -0.878% | 10.1% | 2.64% | 4.94% | 0.696% | 7.33% | -0.848% | -11.4% | 0% | -3.9% | -18.1%
5 | CCN1C[C@H]2[C@@H](C1)N(S(=O)(=O)c1cccnc1)CC[C@H]2OC | -0.0411% | 5.33% | 1.49% | 5.24% | -6.52% | -5.91% | -2.56% | 4.49% | 14.5% | -25% | -3.19% | -3.85% | -1.11%
6 | c1cnc(N2CCCC3(CCN(Cc4ccncc4)C3)C2)nc1 (configuration not stated) | -2.54% | 8.11% | 4.42% | 2.74% | -7% | -1.66% | -6.69% | 24.7% | -1.82% | 1.1% | 1.08% | 15.4% | -3.48%
7 | O=C(NC[C@]12COC[C@H]1CN(Cc1ccncc1)C2)c1ccco1 | -2.11% | 13.3% | -0.368% | 7.09% | 2.99% | -2.17% | 4.43% | 12.8% | 7.74% | -4.6% | 10.6% | 21.8% | -2.5%
8 | CN1CCC2(COCc3cnc(N4CCOCC4)nc32)C1 (configuration not stated) | -1.86% | -1.33% | -1.51% | 5.52% | 4.35% | -1.18% | -0.528% | 5.36% | -2.62% | -6.09% | 0% | -5.13% | -1.41%
9 | c1ccc(OC[C@H]2CCC[C@]23CN(Cc2nccs2)CCO3)nc1 | 1.87% | 0% | -0.162% | -19.9% | 5.02% | -2.36% | -15.2% | 3.08% | 34.4% | -11.8% | 1.06% | 3.85% | 3.38%
